Measurements from PubChem BioAssay (NCATS).
Results filed as inconclusive are left out. Activity calls are given as the source filed them. Calls come from the whole dose curve; as a rule, active = well fitted curve in the direction sought with a large enough effect; inconclusive = small, poorly fitted or top-dose-only effect, or another doubt; inactive = no such curve, though single readings can be large; an effect the other way counts as inactive or inconclusive.

These molecules were tested against Cytochrome P450 3A4 (Homo sapiens) (UniProt P08684) (assay: qHTS Assay for Inhibitors and Substrates of Cytochrome P450 3A4 (AID 884; note: nearly all actives have a fitted effect of over 50% in size; note: potency is the fitted concentration of half-maximal effect; for activity change, negative = inhibition: % is set by controls: 0 for no effect and ±100 for the full control effect)). Settings: recombinant CYP3A4, Luciferin-PPXE luminescence; series mostly up to 57.1 µM; activity change, negative = inhibition: at the top concentration.
Chain of Cytochrome P450 3A4 (Homo sapiens) (P08684 whole entry, looked up): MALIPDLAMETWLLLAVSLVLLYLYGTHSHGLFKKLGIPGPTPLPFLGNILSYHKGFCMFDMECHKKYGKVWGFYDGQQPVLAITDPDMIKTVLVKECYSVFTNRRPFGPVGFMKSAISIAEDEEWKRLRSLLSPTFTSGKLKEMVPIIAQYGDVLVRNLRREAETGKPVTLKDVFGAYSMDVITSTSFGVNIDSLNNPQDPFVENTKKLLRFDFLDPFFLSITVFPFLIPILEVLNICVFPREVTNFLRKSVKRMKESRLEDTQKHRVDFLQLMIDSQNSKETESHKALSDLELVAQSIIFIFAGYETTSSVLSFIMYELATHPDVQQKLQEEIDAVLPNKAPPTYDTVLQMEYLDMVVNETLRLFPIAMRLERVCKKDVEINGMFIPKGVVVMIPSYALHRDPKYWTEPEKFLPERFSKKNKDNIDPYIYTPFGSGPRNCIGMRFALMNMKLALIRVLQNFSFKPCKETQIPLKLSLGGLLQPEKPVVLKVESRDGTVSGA
In short: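 20 nM human CYP3A4 with 25 uM Luciferin-PPXE (at KM) in 200 mM KPO4, preincubated 10 min with compound; NADPH regeneration started a 60 min RT reaction. Luciferin detected by luminescence, normalized to 57 uM ketoconazole as full inhibition.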

| SMILES | activity change, negative = inhibition | Potency |
| --- | --- | --- |
| O=C(O)C(Br)Br | -11.6% (inactive) |  |
| Cc1ccc(OP(=O)(Oc2ccc(C)cc2)Oc2ccc(C)cc2)cc1 |  | 7.94 µM (active) |
| Oc1c(Cl)c(Cl)cc(Cl)c1Cl | -8.5% (inactive) |  |
| Nc1ccc(Cc2ccc(N)c(Cl)c2)cc1Cl |  | 5.01 µM (active) |
| CN(C)c1ccc(N(C)C)cc1 | -14.7% (inactive) |  |
| Brc1ccc(Oc2ccc(Br)cc2Br)c(Br)c1 | 10.8% (inactive) |  |
| O=[N+]([O-])c1c(Cl)c(Cl)c(Cl)c(Cl)c1Cl | -19.8% (inactive) |  |
| CN1CSC(=S)N(C)C1 | -8.06% (inactive) |  |
| ClCC(Cl)Cl | -4.67% (inactive) |  |
| C=CC(=O)OCCO | -8.83% (inactive) |  |
| CC(C)Br | -8.38% (inactive) |  |
| O=[N+]([O-])c1ccc(O)c([N+](=O)[O-])c1 | -8.21% (inactive) |  |
| CC(C)[N+](=O)[O-] | -6.45% (inactive) |  |
| CCCC[N+](=O)[O-] | 5.64% (inactive) |  |
| Cc1cc(-c2cc(C)c(N)c(C)c2)cc(C)c1N |  | 25.1 µM (active) |
| Nc1cc(Cl)ccc1O | -40.7% (inactive) |  |
| CCN(N=O)C(N)=O | 5.61% (inactive) |  |
| N#CC(Cl)(Cl)Cl | 3.92% (inactive) |  |
| CCCCC(CC)COC(=O)c1ccc(C(=O)OCC(CC)CCCC)c(C(=O)OCC(CC)CCCC)c1 (configuration not stated) | -11.7% (inactive) |  |

| SMILES | activity change, negative = inhibition | Potency |
| --- | --- | --- |
| O=C(O)C(Br)CBr (configuration not stated) | -17.9% (inactive) |  |
| O=[N+]([O-])c1ccccc1CCl | 8.89% (inactive) |  |
| Cc1cc(C)cc(OP(=O)(Oc2cc(C)cc(C)c2)Oc2cc(C)cc(C)c2)c1 |  | 2.51 µM (active) |
| N#CC(Br)Br | -5.69% (inactive) |  |
| O=C(O)C(Cl)Br (configuration not stated) | -4.85% (inactive) |  |
| COP(=S)(OC)SCn1nnc2ccccc2c1=O |  | 7.94 µM (active) |
| Nc1ccc([N+](=O)[O-])cc1N | -7.72% (inactive) |  |
| O=C(O)c1cccc(Cl)c1 | -1.99% (inactive) |  |
| Cc1cc(N=Nc2ccccc2C)ccc1N |  | 5.01 µM (active) |
| OCCCCO | -17.1% (inactive) |  |
| O=[N+]([O-])c1cc(Cl)c(Cl)c(Cl)c1 | -19.4% (inactive) |  |
| CC(C)(COCC1CO1)COCC1CO1 (configuration not stated) | -6.83% (inactive) |  |
| Cc1ccc2c(c1N)C(=O)c1ccccc1C2=O |  | 5.01 µM (active) |
| COc1ccccc1N | -17.6% (inactive) |  |
| CC(C)(C)OOC(=O)c1ccccc1 | -4.65% (inactive) |  |
| c1ccc(N=NNc2ccccc2)cc1 | -24.3% (inactive) |  |
| COC(C)(C)C | -2.34% (inactive) |  |
| C(CCOCC1CO1)COCC1CO1 (configuration not stated) | -2% (inactive) |  |
| O=[N+]([O-])/C=C/c1ccccc1 | -29.2% (inactive) |  |

Each molecule was assayed against Cytochrome P450 3A4 (Homo sapiens) (UniProt P08684) (assay: qHTS Assay for Activators of Cytochrome P450 3A4 (AID 885; note: nearly all actives have a fitted effect of over 65% in size)). Settings: recombinant CYP3A4, Luciferin-PPXE luminescence, 60 min; series mostly up to 57.1 µM; activity change, positive = activation: at the top concentration.
In short: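 20nM CYP3A4 + 25uM Luciferin-PPXE (=KM), 200mM KPO4; cpd 10 min RT; NADPH regen, 60 min RT; stop w/ detection buffer, 20 min; luminescence. Normalized to 57 uM ketoconazole.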

| SMILES | activity change, positive = activation |
| --- | --- |
| Cc1ccc(OP(=O)(Oc2ccc(C)cc2)Oc2ccc(C)cc2)cc1 | -80.7% (inactive) |
| Nc1ccc(Cc2ccc(N)c(Cl)c2)cc1Cl | -95.3% (inactive) |
| Cc1cc(-c2cc(C)c(N)c(C)c2)cc(C)c1N | -67.5% (inactive) |
| Nc1c(Br)cc([N+](=O)[O-])cc1[N+](=O)[O-] | -31.2% (inactive) |
| Cc1cc(C)cc(OP(=O)(Oc2cc(C)cc(C)c2)Oc2cc(C)cc(C)c2)c1 | -83.5% (inactive) |
| COP(=S)(OC)SCn1nnc2ccccc2c1=O | -89.7% (inactive) |
| Cc1cc(N=Nc2ccccc2C)ccc1N | -86.5% (inactive) |
| Cc1ccc2c(c1N)C(=O)c1ccccc1C2=O | -72.7% (inactive) |
| CN(C)c1ccc(N)cc1 | -57% (inactive) |
